# Test results taken from the supplement of paper PMC8728848.
# The entries come from a sample that favours the strongest signals as a whole.
# B1: XCL (Xerocomus chrysenteron) (protein)
# chain: MSYSITLRVYQTNRDRGYFSIVEKTVWHFANGGTWSEANGAHTLTQGGSGTSGVLRFLSTKGERITVAVGVHNYKRWCDVVTGLKPDETALVINPQYYNNGGRDYVREKQLAEYSVTSAIGTKVEVVYTVAEGNNLEANVIFS
# Experiments:
# Experiment in all cases: glycan array binding signal (z-score within array); higher = stronger binding
# Conditions in all cases: glycan notation: IUPAC condensed, linker removed
# [1] = target: Fuc(a1-2)Gal(b1-4)GlcNAc(b1-3)[Fuc(a1-2)Gal(b1-4)GlcNAc(b1-6)]GalNAc
# In short: (§1)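 Columns mapping to the same glycan were averaged after glycan names were converted to IUPAC-condensed notation. The data come from 3228 arrays in the Consortium for Functional Glycomics database, limited to those with an available protein sequence. Binding is reported as a within-array Z-score averaged across arrays of one protein sequence and across linkers.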
# [2] = target: Fuc(a1-2)[Gal(a1-3)]Gal(b1-3)GalNAc
# In short: as §1
# [3] = target: Fuc(a1-2)[Gal(a1-3)]Gal(b1-3)GlcNAc(b1-3)GalNAc
# In short: as §1
# [4] = target: Fuc(a1-2)[GalNAc(a1-3)]Gal
# In short: as §1
# [5] = target: Fuc(a1-2)[GalNAc(a1-3)]Gal(b1-3)GlcNAc(b1-3)GalNAc
# In short: as §1
# [6] = target: Fuc(a1-3)[Gal(b1-4)]GlcNAc(b1-2)Man(a1-3)[Fuc(a1-3)[Gal(b1-4)]GlcNAc(b1-2)Man(a1-6)]Man(b1-4)GlcNAc(b1-4)GlcNAc
# In short: as §1
# [7] = target: Fuc(a1-3)[Gal(b1-4)]GlcNAc(b1-3)Gal(b1-3)[Fuc(a1-4)]GlcNAc
# In short: as §1
# [8] = target: Gal(a1-3)GalNAc
# In short: as §1
# [9] = target: Gal(b1-3)GalNAc(a1-3)[Fuc(a1-2)]Gal(b1-4)GlcNAc
# In short: as §1
# [10] = target: Gal(b1-4)GlcNAc(b1-2)Man(a1-3)[Man(a1-6)]Man(b1-4)GlcNAc(b1-4)GlcNAc
# In short: as §1
# [11] = target: Gal(b1-4)GlcNAc(b1-3)[Gal(b1-4)GlcNAc(b1-6)]GalNAc
# In short: as §1
# [12] = target: Gal3S(b1-3)GalNAc
# In short: as §1
# [13] = target: Gal3S(b1-3)[Fuc(a1-4)]GlcNAc
# In short: as §1
# [14] = target: Gal6S(b1-3)GlcNAc6S
# In short: as §1
# [15] = target: Glc(b1-4)Glc
# In short: as §1
# [16] = target: GlcNAc(a1-4)Gal(b1-4)GlcNAc
# In short: as §1
# [17] = target: GlcNAc(a1-4)Gal(b1-4)GlcNAc(b1-3)Gal(b1-4)GlcNAc(b1-3)Gal(b1-4)GlcNAc
# In short: as §1
# [18] = target: GlcNAc(b1-2)Gal(b1-3)GalNAc
# In short: as §1
# [19] = target: GlcNAc(b1-2)Man(a1-3)[GlcNAc(b1-2)Man(a1-6)]Man(b1-4)GlcNAc(b1-4)GlcNAc
# In short: as §1
# [20] = target: GlcNAc(b1-2)Man(a1-3)[GlcNAc(b1-4)][GlcNAc(b1-2)Man(a1-6)]Man(b1-4)GlcNAc(b1-4)GlcNAc
# In short: as §1
# [21] = target: GlcNAc(b1-2)[GlcNAc(b1-4)]Man(a1-3)[GlcNAc(b1-4)][GlcNAc(b1-2)Man(a1-6)]Man(b1-4)GlcNAc(b1-4)GlcNAc
# In short: as §1
# [22] = target: GlcNAc(b1-2)[GlcNAc(b1-6)]Man(a1-6)[GlcNAc(b1-2)Man(a1-3)][GlcNAc(b1-4)]Man(b1-4)GlcNAc(b1-4)GlcNAc
# In short: as §1
# [23] = target: GlcNAc(b1-3)Gal
# In short: as §1
# [24] = target: GlcNAc(b1-3)Gal(b1-3)GalNAc
# In short: as §1
# [25] = target: GlcNAc(b1-3)[GlcNAc(b1-4)][GlcNAc(b1-6)]GlcNAc
# In short: as §1
# [26] = target: GlcNAc(b1-3)[GlcNAc(b1-6)]GalNAc
# In short: as §1
# [27] = target: GlcNAc(b1-4)Gal(b1-4)GlcNAc
# In short: as §1
# [28] = target: Kdn(a2-3)Gal(b1-4)Glc
# In short: as §1
# [29] = target: Neu5Ac(a2-3)Gal(b1-3)GalNAc6S
# In short: as §1
# [30] = target: Neu5Ac(a2-3)Gal(b1-4)GlcNAc(b1-2)Man(a1-3)[Neu5Ac(a2-6)Gal(b1-4)GlcNAc(b1-2)Man(a1-6)]Man(b1-4)GlcNAc(b1-4)GlcNAc
# In short: as §1
# [31] = target: Neu5Ac(a2-3)Gal(b1-4)[Fuc(a1-3)]GlcNAc
# In short: as §1
# [32] = target: Neu5Ac(a2-3)GalNAc(b1-4)GlcNAc
# In short: as §1
# [33] = target: Neu5Ac(a2-6)Gal(b1-4)GlcNAc(b1-3)Gal(b1-4)GlcNAc(b1-3)Gal(b1-4)GlcNAc
# In short: as §1
# [34] = target: Neu5Ac(a2-6)GlcNAc(b1-4)GlcNAc
# In short: as §1
# [35] = target: Neu5Ac(a2-8)Neu5Ac(a2-3)Gal(b1-4)Glc
# In short: as §1
# [36] = target: Neu5Ac(a2-8)Neu5Ac(a2-3)[GalNAc(b1-4)]Gal(b1-4)Glc
# In short: as §1
# [37] = target: Neu5Gc(a2-6)GalNAc
# In short: as §1
binder,measurement,setting,value
B1,glycan array binding signal (z-score),[1],-0.27
same,glycan array binding signal (z-score),[2],-0.324
same,glycan array binding signal (z-score),[3],-0.303
same,glycan array binding signal (z-score),[4],-0.237
same,glycan array binding signal (z-score),[5],-0.249
same,glycan array binding signal (z-score),[6],-0.324
same,glycan array binding signal (z-score),[7],-0.31
same,glycan array binding signal (z-score),[8],-0.207
same,glycan array binding signal (z-score),[9],3.43
same,glycan array binding signal (z-score),[10],-0.272
same,glycan array binding signal (z-score),[11],-0.282
same,glycan array binding signal (z-score),[12],3.44
same,glycan array binding signal (z-score),[13],-0.322
same,glycan array binding signal (z-score),[14],-0.321
same,glycan array binding signal (z-score),[15],-0.304
same,glycan array binding signal (z-score),[16],2.15
same,glycan array binding signal (z-score),[17],5.84
same,glycan array binding signal (z-score),[18],-0.139
same,glycan array binding signal (z-score),[19],4.71
same,glycan array binding signal (z-score),[20],5.38
same,glycan array binding signal (z-score),[21],4.92
same,glycan array binding signal (z-score),[22],3.42
same,glycan array binding signal (z-score),[23],0.225
same,glycan array binding signal (z-score),[24],3.71
same,glycan array binding signal (z-score),[25],0.592
same,glycan array binding signal (z-score),[26],0.896
same,glycan array binding signal (z-score),[27],-0.303
same,glycan array binding signal (z-score),[28],-0.294
same,glycan array binding signal (z-score),[29],3.87
same,glycan array binding signal (z-score),[30],-0.32
same,glycan array binding signal (z-score),[31],-0.3
same,glycan array binding signal (z-score),[32],-0.279
same,glycan array binding signal (z-score),[33],-0.311
same,glycan array binding signal (z-score),[34],-0.322
same,glycan array binding signal (z-score),[35],-0.311
same,glycan array binding signal (z-score),[36],-0.316
same,glycan array binding signal (z-score),[37],0.059
